# Results as given in the supplement of paper PMC3545927.
# The other results are listed elsewhere or left out. No count for the full screen is at hand.
# Target: furin, P09958
# Experiment: furin cleavage Z-score vs untreated control; higher = more cleavage, active = 3.5 or more, inactive = 1 or less, 8 variable residues between constant flanks
# Procedure, shortened: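 Purified furin digested bead-held 8-mer peptide–cDNA fusions at 1:10 enzyme:substrate in 0.01 ml of 50 mM HEPES pH 7.5 with CaCl2 and NaCl for 7.5, 15 or 30 min. The cleavage Z-score compares sequencing counts of released DNA with furin-free reactions on a log scale, with lowess adjustment and median absolute deviation scaling.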
# Sequence of furin, P09958 (P09958 whole entry): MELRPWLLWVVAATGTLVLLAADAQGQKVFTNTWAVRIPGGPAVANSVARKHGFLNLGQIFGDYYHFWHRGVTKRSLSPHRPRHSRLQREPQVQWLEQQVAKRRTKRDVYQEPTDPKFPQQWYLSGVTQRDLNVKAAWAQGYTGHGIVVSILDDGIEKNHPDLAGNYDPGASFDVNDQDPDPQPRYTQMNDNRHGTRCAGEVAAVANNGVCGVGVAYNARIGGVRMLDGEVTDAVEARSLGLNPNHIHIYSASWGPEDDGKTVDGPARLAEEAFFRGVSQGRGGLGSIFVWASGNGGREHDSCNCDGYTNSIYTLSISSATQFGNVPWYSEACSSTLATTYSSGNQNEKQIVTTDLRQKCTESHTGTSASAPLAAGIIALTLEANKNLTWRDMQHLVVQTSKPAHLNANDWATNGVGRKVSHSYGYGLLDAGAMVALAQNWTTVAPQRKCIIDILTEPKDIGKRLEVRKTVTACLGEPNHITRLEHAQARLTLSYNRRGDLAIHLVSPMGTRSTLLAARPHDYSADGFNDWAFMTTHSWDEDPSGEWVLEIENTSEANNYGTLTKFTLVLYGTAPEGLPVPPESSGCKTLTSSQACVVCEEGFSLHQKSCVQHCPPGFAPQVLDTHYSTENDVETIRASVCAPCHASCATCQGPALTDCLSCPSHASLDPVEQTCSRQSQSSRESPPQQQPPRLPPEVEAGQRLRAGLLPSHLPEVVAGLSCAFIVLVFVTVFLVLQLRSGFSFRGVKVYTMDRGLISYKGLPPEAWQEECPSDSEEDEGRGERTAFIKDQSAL
Sequence,furin cleavage Z-score (7.5 min),furin cleavage Z-score (15 min),furin cleavage Z-score (30 min)
CAPDLGVRVCAGNASASA [HC1452],-1.67 (inactive),-0.653 (inactive),-0.786 (inactive)
CARFRREVEKAGNASASA [FS-2490],9.16 (active),8.26 (active),9.23 (active)
CARVFRQVEKAGNASASA [FS-2386],-1.6 (inactive),-2.06 (inactive),-1.6 (inactive)
CARFDRSSGPAGNASASA [FS-3220],-0.295 (inactive),1.66,0.428 (inactive)
CARFDRSVEKAGNASASA [FS-2013],2.17,0.744 (inactive),3.51 (active)
CARFRRDLVKAGNASASA [FS-1892],3.6 (active),6.06 (active),7.08 (active)
CARNIRSGVHAGNASASA [FS-3006],-0.391 (inactive),-0.599 (inactive),-0.61 (inactive)
CAEVVTSTWNAGNASASA [HC2261],-0.954 (inactive),1.01,0.548 (inactive)
CAGGVVLVGLAGNASASA [HC570],-0.221 (inactive),0.261 (inactive),-0.661 (inactive)
CAEPRRQRRLAGNASASA [FS-1118],3.93 (active),4.47 (active),4.27 (active)
CALPSRETRYAGNASASA [FS-1364],2.17,1.29,-0.268 (inactive)
CAWQRRLRRLAGNASASA [FS-895],3.85 (active),5.94 (active),6.13 (active)
CAFLTRLRRPAGNASASA [FS-769],-0.966 (inactive),-0.023 (inactive),0.341 (inactive)
CALPSRLRRMAGNASASA [FS-55],9.43 (active),11.4 (active),8.99 (active)
CAGDSRQRRLAGNASASA [FS-424],-0.0244 (inactive),0.999 (inactive),0.163 (inactive)
CASRGRLRRLAGNASASA [FS-1572],4.39 (active),6.32 (active),6.52 (active)
CAPRWIWFCLAGNASASA [HC1655],2.54,0.216 (inactive),2.32
CADYEPPVVHAGNASASA [HC1313],-0.331 (inactive),-1.03 (inactive),0.818 (inactive)
CAKKSRAERKAGNASASA [FS-676],-0.262 (inactive),-0.389 (inactive),0.536 (inactive)
CAKKSRSGRHAGNASASA [FS-1635],1.49,3.83 (active),4.08 (active)
CARKKRVHFHAGNASASA [FS-2271],-0.215 (inactive),-0.15 (inactive),0.343 (inactive)
CAKKSRKSRPAGNASASA [FS-43],-1.56 (inactive),-0.706 (inactive),-1.33 (inactive)

Sequence,furin cleavage Z-score (7.5 min),furin cleavage Z-score (15 min),furin cleavage Z-score (30 min)
CARKKRSGRHAGNASASA [FS-2968],8.42 (active),11.9 (active),8.64 (active)
CAYGMWPLLLAGNASASA [HC556],1.73,0.0218 (inactive),-0.323 (inactive)
CATTPCSGHWAGNASASA [HC1915],-0.316 (inactive),1.87,0.16 (inactive)
CAAHGIDPNIAGNASASA [HC796],-0.768 (inactive),-0.681 (inactive),0.0731 (inactive)
CATTPCDGSWAGNASASA [HC72],0.037 (inactive),1.11,0.507 (inactive)
CAMEECSLHLAGNASASA [HC1725],-0.0304 (inactive),0.668 (inactive),0.792 (inactive)
CAREGRLKRDAGNASASA [FS-1256],11.7 (active),13 (active),11 (active)
CAKQLRLKRDAGNASASA [FS-814],15 (active),13.5 (active),10.4 (active)
CAKRSHLKRDAGNASASA [FS-680],6.24 (active),7.72 (active),6.62 (active)
CAREGRSKALAGNASASA [FS-2911],0.205 (inactive),2.53,0.493 (inactive)
CARYGRFLQPAGNASASA [FS-3134],0.584 (inactive),1.53,0.786 (inactive)
CARYGRCKRDAGNASASA [FS-715],15.2 (active),15.5 (active),11.9 (active)
CASGPCSAHLAGNASASA [HC2496],-0.802 (inactive),0.24 (inactive),0.168 (inactive)
CAADAVDGAGAGNASASA [CS10],0.632 (inactive),-1.19 (inactive),1.15
CALNNTRPPLAGNASASA [HC430],2.07,0.471 (inactive),1.95
CACGSSDLYLAGNASASA [HC723],-2.29 (inactive),-1.54 (inactive),-0.552 (inactive)
CATTPCSVSWAGNASASA [HC1890],-0.725 (inactive),-1.82 (inactive),-0.963 (inactive)
CAQVGDFHYVAGNASASA [HC1208],-1.01 (inactive),0.348 (inactive),-0.0115 (inactive)
CAGPIRLKRDAGNASASA [FS-593],15 (active),15.3 (active),10.9 (active)
CAKQHRLKRYAGNASASA [FS-1349],11.1 (active),11.6 (active),10 (active)
CARVERFKRDAGNASASA [FS-1567],12.4 (active),11.1 (active),8.4 (active)
